The results in this text go back to ChEMBL document CHEMBL1961873, “Compounds: GSK PKIS; Assays: Nanosyn kinase panel” (2012).

In test [1] the target is T1, Serine/threonine-protein kinase Nek9 (Homo sapiens) (UniProt Q8TD19).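 Note: each value is a mean percent inhibition of NEK9.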
T1 sequence (whole entry): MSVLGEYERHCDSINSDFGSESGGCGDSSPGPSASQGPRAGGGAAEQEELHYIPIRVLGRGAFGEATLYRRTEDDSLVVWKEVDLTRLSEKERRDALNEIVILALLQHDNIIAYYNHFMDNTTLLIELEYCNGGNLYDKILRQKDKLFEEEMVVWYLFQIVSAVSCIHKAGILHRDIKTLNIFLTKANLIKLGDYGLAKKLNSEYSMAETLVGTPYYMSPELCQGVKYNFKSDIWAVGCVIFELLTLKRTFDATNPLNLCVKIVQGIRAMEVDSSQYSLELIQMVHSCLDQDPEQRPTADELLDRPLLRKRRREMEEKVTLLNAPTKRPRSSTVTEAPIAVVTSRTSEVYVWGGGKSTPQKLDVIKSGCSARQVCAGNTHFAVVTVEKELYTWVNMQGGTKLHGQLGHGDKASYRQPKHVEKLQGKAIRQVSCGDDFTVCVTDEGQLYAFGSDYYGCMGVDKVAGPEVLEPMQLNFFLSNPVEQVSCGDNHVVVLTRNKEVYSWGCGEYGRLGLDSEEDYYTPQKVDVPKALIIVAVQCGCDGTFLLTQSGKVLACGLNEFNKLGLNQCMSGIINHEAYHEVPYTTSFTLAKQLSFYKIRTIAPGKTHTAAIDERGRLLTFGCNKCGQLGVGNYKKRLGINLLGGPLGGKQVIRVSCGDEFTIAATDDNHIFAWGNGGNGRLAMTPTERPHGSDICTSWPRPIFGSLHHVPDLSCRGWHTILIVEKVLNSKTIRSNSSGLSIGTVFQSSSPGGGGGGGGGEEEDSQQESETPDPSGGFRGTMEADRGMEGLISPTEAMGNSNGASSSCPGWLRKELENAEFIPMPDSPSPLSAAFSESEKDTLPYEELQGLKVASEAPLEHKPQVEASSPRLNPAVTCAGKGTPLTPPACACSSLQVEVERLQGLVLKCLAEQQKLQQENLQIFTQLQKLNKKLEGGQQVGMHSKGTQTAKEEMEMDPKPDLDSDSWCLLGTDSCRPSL
Particulars: at 1 µM.

In test [2] the target is Serine/threonine-protein kinase PLK1 (Homo sapiens) (UniProt P53350). Particulars: at 0.1 µM.
For test [3] the target is unchanged. Particulars: at 1 µM.
Test [4] addresses T2, Dual specificity protein kinase TTK (Homo sapiens) (UniProt P33981).
T2 sequence (whole entry): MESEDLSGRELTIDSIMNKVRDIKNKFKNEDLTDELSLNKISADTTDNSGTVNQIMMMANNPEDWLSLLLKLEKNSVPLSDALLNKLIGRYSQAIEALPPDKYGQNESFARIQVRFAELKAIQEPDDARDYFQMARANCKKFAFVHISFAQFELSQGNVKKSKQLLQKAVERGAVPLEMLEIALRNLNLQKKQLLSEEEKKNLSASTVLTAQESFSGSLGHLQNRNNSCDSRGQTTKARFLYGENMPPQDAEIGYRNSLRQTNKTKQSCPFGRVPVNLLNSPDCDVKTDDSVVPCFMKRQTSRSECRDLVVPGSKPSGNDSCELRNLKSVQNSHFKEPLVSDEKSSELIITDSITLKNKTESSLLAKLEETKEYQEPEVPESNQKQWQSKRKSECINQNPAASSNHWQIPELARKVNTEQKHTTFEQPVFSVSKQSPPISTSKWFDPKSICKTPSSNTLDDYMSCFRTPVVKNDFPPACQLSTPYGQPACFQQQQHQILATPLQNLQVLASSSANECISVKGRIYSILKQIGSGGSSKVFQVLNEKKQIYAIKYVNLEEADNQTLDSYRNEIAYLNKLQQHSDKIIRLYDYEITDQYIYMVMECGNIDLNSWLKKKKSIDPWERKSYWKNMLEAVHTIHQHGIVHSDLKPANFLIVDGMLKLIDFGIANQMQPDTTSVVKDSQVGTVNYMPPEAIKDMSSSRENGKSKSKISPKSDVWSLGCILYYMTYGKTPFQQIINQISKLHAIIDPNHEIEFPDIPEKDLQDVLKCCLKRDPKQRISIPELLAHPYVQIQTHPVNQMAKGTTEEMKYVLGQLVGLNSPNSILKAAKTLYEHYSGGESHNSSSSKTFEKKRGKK
Particulars: at 0.1 µM.

The test system of test [5] is T3, Receptor-type tyrosine-protein kinase FLT3 (Homo sapiens), P36888 [D835Y].
T3 sequence (whole entry): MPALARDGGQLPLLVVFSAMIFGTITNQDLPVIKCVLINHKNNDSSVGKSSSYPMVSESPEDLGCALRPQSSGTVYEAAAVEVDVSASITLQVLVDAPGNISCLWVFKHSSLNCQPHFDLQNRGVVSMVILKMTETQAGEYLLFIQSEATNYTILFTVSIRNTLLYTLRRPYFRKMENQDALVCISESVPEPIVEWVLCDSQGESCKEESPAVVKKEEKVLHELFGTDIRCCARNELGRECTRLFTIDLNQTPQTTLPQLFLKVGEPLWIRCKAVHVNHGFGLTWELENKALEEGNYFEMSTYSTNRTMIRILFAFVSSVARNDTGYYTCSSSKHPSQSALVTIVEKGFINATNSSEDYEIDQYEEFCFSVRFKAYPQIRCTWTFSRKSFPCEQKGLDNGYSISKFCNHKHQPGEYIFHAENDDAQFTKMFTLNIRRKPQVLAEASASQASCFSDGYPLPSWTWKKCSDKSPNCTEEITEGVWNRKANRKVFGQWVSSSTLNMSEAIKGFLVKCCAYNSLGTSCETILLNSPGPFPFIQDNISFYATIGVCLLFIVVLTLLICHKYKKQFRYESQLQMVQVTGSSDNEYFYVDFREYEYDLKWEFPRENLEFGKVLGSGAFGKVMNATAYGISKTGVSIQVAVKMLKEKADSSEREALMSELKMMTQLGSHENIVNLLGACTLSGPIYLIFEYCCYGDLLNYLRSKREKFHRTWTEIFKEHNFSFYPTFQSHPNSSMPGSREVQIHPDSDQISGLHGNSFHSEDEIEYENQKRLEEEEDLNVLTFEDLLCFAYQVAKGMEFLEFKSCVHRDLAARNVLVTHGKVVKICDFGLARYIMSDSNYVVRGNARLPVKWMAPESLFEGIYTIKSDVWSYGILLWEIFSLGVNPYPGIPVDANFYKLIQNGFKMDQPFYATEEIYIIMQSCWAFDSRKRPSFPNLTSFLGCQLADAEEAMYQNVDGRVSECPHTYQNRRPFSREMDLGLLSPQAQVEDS
Particulars: at 1 µM.

For test [6], the target named is Vascular endothelial growth factor receptor 3 (Homo sapiens) (UniProt P35916). Particulars: at 0.1 µM.
For test [7] the target is unchanged. Particulars: at 1 µM.
Test [8] addresses Macrophage colony-stimulating factor 1 receptor (Homo sapiens) (UniProt P07333). Particulars: at 0.1 µM.
Test [9] shares this target. Particulars: at 1 µM.
Test [10] addresses Tyrosine-protein kinase Fyn (Homo sapiens) (UniProt P06241). Particulars: at 0.1 µM.

Tyrosine-protein kinase Fyn (Homo sapiens), sequence (P06241 2-537 limits assumed): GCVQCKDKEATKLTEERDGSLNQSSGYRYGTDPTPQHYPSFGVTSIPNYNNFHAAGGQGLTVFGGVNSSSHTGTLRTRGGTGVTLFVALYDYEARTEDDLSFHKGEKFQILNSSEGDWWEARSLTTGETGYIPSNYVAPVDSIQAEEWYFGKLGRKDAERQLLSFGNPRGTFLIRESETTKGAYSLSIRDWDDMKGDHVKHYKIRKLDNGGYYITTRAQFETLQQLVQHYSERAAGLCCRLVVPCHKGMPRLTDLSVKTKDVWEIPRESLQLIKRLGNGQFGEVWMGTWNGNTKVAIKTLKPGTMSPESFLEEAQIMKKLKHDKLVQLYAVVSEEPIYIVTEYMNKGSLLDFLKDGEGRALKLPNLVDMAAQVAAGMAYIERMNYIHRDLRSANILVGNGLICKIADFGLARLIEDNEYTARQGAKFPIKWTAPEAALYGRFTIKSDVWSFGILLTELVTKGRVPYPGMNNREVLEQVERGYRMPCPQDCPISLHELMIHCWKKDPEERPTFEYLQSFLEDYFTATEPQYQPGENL
Serine/threonine-protein kinase PLK1 (Homo sapiens), sequence (P53350 whole entry): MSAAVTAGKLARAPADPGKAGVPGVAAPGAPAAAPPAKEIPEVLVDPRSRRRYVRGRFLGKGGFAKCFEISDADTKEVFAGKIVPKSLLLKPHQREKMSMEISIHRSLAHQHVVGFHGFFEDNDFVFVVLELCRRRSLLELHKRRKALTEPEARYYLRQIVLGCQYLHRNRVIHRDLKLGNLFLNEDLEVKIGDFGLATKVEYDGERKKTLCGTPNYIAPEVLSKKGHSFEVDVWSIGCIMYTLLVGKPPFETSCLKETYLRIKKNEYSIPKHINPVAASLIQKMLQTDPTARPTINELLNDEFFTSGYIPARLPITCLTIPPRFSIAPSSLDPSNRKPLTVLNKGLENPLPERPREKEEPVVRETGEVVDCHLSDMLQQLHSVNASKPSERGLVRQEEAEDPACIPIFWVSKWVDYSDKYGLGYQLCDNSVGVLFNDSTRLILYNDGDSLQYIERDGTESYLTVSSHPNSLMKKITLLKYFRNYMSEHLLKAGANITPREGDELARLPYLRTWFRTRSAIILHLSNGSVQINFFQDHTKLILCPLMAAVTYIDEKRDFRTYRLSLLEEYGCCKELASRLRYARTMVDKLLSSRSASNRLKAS
Macrophage colony-stimulating factor 1 receptor (Homo sapiens), sequence (P07333 whole entry): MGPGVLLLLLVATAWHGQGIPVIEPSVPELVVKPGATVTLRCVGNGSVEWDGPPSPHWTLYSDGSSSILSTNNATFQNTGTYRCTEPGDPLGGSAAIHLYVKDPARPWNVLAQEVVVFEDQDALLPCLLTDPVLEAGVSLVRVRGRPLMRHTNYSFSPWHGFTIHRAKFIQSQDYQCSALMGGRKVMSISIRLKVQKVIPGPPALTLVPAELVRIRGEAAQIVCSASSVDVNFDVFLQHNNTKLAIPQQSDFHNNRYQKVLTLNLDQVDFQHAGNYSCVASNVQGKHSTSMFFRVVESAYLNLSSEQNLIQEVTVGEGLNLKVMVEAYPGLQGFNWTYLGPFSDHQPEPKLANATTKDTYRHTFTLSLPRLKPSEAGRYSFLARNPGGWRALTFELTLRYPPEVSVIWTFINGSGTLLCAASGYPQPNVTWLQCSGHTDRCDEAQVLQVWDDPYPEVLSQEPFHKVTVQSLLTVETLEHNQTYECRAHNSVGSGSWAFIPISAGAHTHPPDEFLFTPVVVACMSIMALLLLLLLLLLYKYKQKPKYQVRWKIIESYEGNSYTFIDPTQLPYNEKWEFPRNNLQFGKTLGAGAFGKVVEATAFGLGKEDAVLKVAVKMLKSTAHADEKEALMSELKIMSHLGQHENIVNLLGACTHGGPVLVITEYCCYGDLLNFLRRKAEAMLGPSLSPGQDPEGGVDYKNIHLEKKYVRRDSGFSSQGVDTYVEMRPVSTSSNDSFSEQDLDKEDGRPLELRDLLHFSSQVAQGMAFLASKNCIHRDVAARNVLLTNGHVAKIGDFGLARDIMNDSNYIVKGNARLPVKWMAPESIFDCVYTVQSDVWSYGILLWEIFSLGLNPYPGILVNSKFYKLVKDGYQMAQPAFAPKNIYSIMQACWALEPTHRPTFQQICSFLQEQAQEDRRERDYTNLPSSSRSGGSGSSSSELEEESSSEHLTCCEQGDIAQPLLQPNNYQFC
Vascular endothelial growth factor receptor 3 (Homo sapiens), sequence (P35916 whole entry): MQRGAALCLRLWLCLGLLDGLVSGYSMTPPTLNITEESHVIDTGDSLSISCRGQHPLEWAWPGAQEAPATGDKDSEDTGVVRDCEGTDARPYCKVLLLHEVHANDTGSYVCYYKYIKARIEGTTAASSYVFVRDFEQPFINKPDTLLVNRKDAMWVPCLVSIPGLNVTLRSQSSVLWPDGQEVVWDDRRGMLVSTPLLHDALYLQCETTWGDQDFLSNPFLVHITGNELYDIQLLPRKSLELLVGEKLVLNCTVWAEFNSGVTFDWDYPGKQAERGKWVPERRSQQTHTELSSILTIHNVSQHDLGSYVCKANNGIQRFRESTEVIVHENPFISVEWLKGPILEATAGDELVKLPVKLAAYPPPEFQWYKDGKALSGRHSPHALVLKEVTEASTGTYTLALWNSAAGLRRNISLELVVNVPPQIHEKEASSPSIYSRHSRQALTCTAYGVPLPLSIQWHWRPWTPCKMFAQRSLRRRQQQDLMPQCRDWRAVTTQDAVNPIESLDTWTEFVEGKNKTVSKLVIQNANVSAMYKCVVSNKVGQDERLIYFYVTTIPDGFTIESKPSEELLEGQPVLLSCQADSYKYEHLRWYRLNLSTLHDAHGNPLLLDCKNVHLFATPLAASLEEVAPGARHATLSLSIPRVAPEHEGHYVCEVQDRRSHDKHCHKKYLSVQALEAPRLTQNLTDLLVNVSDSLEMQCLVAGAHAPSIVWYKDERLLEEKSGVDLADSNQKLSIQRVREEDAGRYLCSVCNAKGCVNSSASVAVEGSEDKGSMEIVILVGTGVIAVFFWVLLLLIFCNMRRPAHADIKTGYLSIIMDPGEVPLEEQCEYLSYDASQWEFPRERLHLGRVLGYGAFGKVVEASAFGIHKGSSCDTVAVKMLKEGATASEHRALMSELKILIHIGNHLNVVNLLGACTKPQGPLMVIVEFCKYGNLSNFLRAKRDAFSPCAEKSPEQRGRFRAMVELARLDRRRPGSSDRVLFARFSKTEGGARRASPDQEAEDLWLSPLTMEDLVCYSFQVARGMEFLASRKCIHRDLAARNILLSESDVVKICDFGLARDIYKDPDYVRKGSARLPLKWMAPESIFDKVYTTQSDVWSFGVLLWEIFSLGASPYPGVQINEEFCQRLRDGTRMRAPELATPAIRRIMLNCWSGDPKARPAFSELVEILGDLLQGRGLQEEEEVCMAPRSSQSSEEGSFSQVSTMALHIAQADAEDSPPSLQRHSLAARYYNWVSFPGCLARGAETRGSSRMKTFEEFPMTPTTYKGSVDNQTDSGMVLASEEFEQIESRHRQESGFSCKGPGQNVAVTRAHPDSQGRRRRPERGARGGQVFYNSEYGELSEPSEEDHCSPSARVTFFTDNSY

The inhibition is the drop in the measured response relative to a control, in per cent. In the case of `CS(=O)(=O)CCN(CC#N)Cc1ccc(-c2ccc3ncnc(Nc4ccc(OCc5cccc(F)c5)c(Cl)c4)c3c2)o1`, the inhibition was 3.24% in test [1]; 4.17% in test [2]; 2.97% in test [3]; 2.64% in test [4]; 0.21% in test [5]; -3.53% in test [6]. For the same compound, the inhibition in [7] is -8.49%; in [8], 1.14%; in [9], 5.44%; in [10], -3.25%.

For `CCCN1CCC(Oc2cc(Nc3nc(Nc4cccc(F)c4C(N)=O)c4cc[nH]c4n3)c(OC)cc2Cl)CC1`, the inhibition in test [1] was -2.13%; in [2], 8.91%; in test [3], 47.5%; in test [4], 3.35%; in test [5], -3.06%; in test [6], 12.3%. The inhibition was 14.6% in test [7], -0.53% in [8], 3.9% in test [9] and 1.38% in test [10].

As for `COc1ccc(-c2ccncc2)cc1C(N)=O`, the inhibition in test [1] came to 2.67%; in test [2] it was 5.64%; in [3] it was 6.97%; in test [4], 5.37%; in test [5] it was 3.51%; in test [6] it was 3.2%. Further, the inhibition in [7] is 2%; in [8], 2.6%; in test [9], 5.33%; in test [10], 2.01%.

Turning to `Cc1nnc(-c2ccc(C)c(-c3ccc(C(=O)Nc4cccc(C#N)c4)cc3)c2)o1`, the inhibition in [1] is 6.96%; in test [2], 2.65%; in [3], 1.18%; in test [4] it was 3.88%; in test [5], 1.89%; in test [6] it was -1.08%. In addition, the inhibition in test [7] is 1.02%; in test [8], -0.4%; in test [9], 0.77%; in test [10] it was 3.8%.

In the case of `CCn1c(-c2nonc2N)nc2cncc(C(=O)N3CC[C@H](N)C3)c21`, the inhibition is 19.1% in [1]; 4.34% in [2]; 8.01% in test [3]; 16% in [4]; -5.46% in test [5]; 5.85% in test [6]. Also, the inhibition in test [7] came out at 7.41%; in [8] it was 1.27%; in test [9] it was 3.01%; in test [10], 3.5%.

Turning to `Nc1ncnc2occ(-c3ccc(NC(=O)Nc4cccc(C(F)(F)F)c4)cc3)c12`, the inhibition turned out to be 17.9% in [1]; 4.84% in test [2]; 5.99% in [3]; 7.86% in [4]; 34.6% in test [5]; 53% in test [6]. Moreover, the inhibition in test [7] was found to be 99.6%; in [8], 98.1%; in [9], 78%; in [10], 3.58%.

For `COc1cc(C)c(NC(=O)CN(C)C)cc1Nc1nc(Nc2cccc(F)c2C(N)=O)c2cc[nH]c2n1`, the inhibition is 2.11% in [1]; 70.5% in test [2]; 92.2% in test [3]; 24.2% in test [4]; 4.71% in [5]; -3.04% in test [6]. The inhibition in test [7] came out at 1.77%; in [8], 3.71%; in test [9], 26.6%; in [10], 1.54%.

For `Cc1nn(C)c2cc(N(C)c3ccnc(Nc4cccc(S(N)(=O)=O)c4)n3)ccc12`, the inhibition in test [1] was 13.1%; in test [2], 2.85%; in [3], 3.39%; in test [4], 13%; in [5] it was 11.9%; in test [6], 15.6%. Further, the inhibition in [7] is 62.9%; in test [8] it was 75.5%; in test [9] it was 93.9%; in test [10], 4.56%.

Consider `O=C1NC(=O)C(c2cccc(Cl)c2)=C1Nc1ccc(O)c(Cl)c1`, for which the inhibition in test [1] came to 8.97%; in [2], 2.84%; in [3], 3.21%; in [4] it was 2.22%; in [5], 3.58%; in [6], 1.15%. Further, the inhibition in test [7] was determined as 13.3%; in [8] it was 5.89%; in test [9], 46.8%; in [10], 2.3%.
